# Unmarked numbers belong to inactive results. Activity calls are given as the source filed them. Rule as the data show it: active = inhibition above about 50%; inactive = the rest.
# Target: Prolyl endopeptidase-like (Mus musculus) (UniProt Q8C167)
# Test: purified PREPL inhibitors, PREPL inhibitor project, biochemical, gel-based competitive ABPP, fluorescence, HTS hits (AID 624481)
# Settings: at 20 µM, hits give high values
# Sequence of Prolyl endopeptidase-like (Mus musculus) (Q8C167 whole entry, looked up): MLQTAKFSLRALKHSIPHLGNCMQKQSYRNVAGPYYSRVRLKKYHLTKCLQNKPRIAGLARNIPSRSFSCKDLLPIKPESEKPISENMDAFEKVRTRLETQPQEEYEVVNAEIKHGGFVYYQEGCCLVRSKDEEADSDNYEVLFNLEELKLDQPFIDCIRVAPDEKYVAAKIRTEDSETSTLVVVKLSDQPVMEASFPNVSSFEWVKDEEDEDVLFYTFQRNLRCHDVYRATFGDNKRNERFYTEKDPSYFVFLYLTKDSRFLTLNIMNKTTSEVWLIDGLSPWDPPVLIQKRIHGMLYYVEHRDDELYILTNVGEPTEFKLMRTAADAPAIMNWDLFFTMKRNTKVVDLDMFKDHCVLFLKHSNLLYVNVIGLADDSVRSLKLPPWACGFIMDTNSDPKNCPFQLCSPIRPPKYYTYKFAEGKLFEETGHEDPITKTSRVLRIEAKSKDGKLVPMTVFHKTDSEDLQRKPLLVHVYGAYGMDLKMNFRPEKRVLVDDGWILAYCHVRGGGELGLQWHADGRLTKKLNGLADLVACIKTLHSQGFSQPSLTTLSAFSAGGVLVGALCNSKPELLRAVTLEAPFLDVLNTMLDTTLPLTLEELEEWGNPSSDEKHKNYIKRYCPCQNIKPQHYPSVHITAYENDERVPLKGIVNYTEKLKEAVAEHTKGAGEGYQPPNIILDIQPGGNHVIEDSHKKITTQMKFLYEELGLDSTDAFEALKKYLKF
row,Compound,inhibition
1,Oc1sc(C=Nc2ccc(F)cc2)c2ccccc12,20%
2,Cc1cc(/C=C2\SC(=Nc3ccc(F)cc3)NC2=O)c(C)n1-c1ccc(S(N)(=O)=O)cc1,28%
3,CC(C)C[C@@H]1CN=C(N)N1C[C@@H]1CCCN1C[C@@H](C(C)C)N1C[C@@H](Cc2ccccc2)N(CCCC2CCCC2)C1=N,-52%
4,CCN(CC)c1ccc(-c2sc(Nc3ccccc3)n[n+]2-c2ccc(F)cc2)cc1,-94%
5,COc1ccc2cc1Oc1ccc(cc1)C[C@H]1c3cc(c(OC)cc3CCN1C)Oc1c(OC)c(OC)cc3c1[C@H](C2)N(C)CC3,-30%
6,COc1ccc(C=NNc2cc(C)nc3ccc(OC)cc23)c(OC)c1,6%
7,Cc1cccc(C2CC(c3ccc(Cl)cc3)Nc3nc(N)nn32)c1 (stereo not drawn),-60%
8,Clc1ccc2nc(-c3ccccn3)c(Nc3ccc4c(c3)OCO4)n2c1,-49%
9,CN1CCN(c2ccc(NC(=O)COc3ccc4ccccc4c3)cc2)CC1,-21%
10,COc1ccc(N2CCN(C(=O)CN3C(=O)NC(C)(c4ccc5ccccc5c4)C3=O)CC2)cc1 (stereo not drawn),-26%
11,COc1ccc(Cn2c(SCc3ccccc3C)nc3cc(OC)c(OC)cc3c2=N)cc1,52% (active)
12,C#CCOCCOCCOCCNc1nc(N2CCN(C(=O)[C@H](CCCCN)n3cc([C@@H](N)C(C)CC)nn3)CC2)nc(N2CCN(C(=O)[C@H](Cc3cc4ccccc4[nH]3)n3cc([C@@H](N)CC(C)C)nn3)CC2)n1 (stereo partly drawn),-8%
13,Nc1nn(-c2ccccc2)c(N)c1N=Nc1ccccc1,-16%
14,Cc1ccc(C)c(-c2nn(-c3cc(N4CCN(CCO)CC4)ccc3[N+](=O)[O-])c(=O)c3ccccc23)c1,7%
15,CC(C)[C@H](CN1CCC[C@H]1CN1C(N)=NC[C@@H]1Cc1ccccc1)N1C[C@@H](Cc2ccccc2)N(CCc2ccc(Cl)c(Cl)c2)C1=N,-75%
16,Cc1c(CN(C)C)c2c(n1Cc1ccccc1)C(=O)c1ccc(Br)cc1-2,-33%
17,CC(C)NCC(O)Cn1c2c(c3ccccc31)CCc1c-2cnn1-c1ccccc1 (stereo not drawn),-123%

row,Compound,inhibition
1,O=C(Nc1ccc2c(c1)OCCO2)c1cccc2nc3ccccc3nc12,-12%
2,Oc1cc(Nc2ccncc2)cc2cccnc12,-59%
3,C#CCOCCOCCOCCNc1nc(N2CCN(C(=O)[C@H](Cc3cc4ccccc4[nH]3)n3cc([C@@H](N)CC(C)C)nn3)CC2)nc(N2CCN(C(=O)[C@H](Cc3cc4ccccc4[nH]3)n3cc([C@@H](N)CC(C)C)nn3)CC2)n1,-82%
4,CC(C)[C@@H]1CN=C(N)N1C[C@@H]1CCCN1C[C@H](C)N1C[C@@H](Cc2ccccc2)N(CCc2ccc(Cl)c(Cl)c2)C1=N,-62%
5,Cc1cccc(OCC(=O)Nc2ccc(N3CCN(C(=O)c4ccccc4)CC3)cc2)c1,-12%
6,CNc1oc(-c2ccccc2Cl)nc1P(=O)(c1ccccc1)c1ccccc1,10%
7,CN(C)CCN1C(=O)C(O)=C(C(=O)c2cc3ccccc3o2)C1c1ccc(N(C)C)cc1 (stereo not drawn),-47%
8,Clc1ccc(-c2csc(=Nc3cccnc3)n2CCCn2ccnc2)cc1Cl,-41%
9,COc1ccc(Nc2nc(N3CCCC3)c3ccccc3n2)cc1,-50%
10,COCCCNC(=O)/C(C#N)=C/c1c(N2CCN(c3ccc(OC)cc3)CC2)nc2c(C)cccn2c1=O,-39%
11,CCC[C@@H](CN1CCC[C@H]1CN1C(N)=NC[C@H]1C(C)C)N1C[C@@H]([C@H](C)CC)N(CCCC2CCCC2)C1=N,-68%
12,CCN(CC)CCNc1ccc(CO)c2sc3ccccc3c(=O)c12,-23%
13,CN(C)c1ccc(C(CNC(=O)c2ccccc2)c2c[nH]c3ccccc23)cc1 (stereo not drawn),13%
14,CC(=O)n1cc([C@@H]2C=C(C(=O)N3CCN(C)CC3)O[C@H](OCc3ccc(CO)cc3)C2)c2ccccc21,-55%
15,O=C(C1=C[C@@H](c2ccc(Br)cc2)C[C@@H](OCc2ccc(CO)cc2)O1)N1CCOCC1,-26%
16,C#CCOCCOCCOCCNc1nc(N2CCN(C(=O)[C@H](Cc3cc4ccccc4[nH]3)n3cc([C@@H](N)C(C)CC)nn3)CC2)nc(N2CCN(C(=O)[C@H](Cc3cc4ccccc4[nH]3)n3cc([C@@H](N)Cc4ccc(O)cc4)nn3)CC2)n1 (stereo partly drawn),-104%

# Reference: PubChem BioAssay AID624481 (The Scripps Research Institute Molecular Screening Center, 2012)
